Measured values: PubChem BioAssay
Some of the results follow. Activity calls are given as the source filed them. Unless noted, no stated cut-off is given here; in the data, active means inhibition above about 25%; inactive means the rest.

Tests used:
[1] = target: Protein-arginine deiminase type-4 (Homo sapiens) (UniProt Q9UM07); test: protein arginine deiminase 4 blockade, retest – biochemical, fluorescence polarization, confirmation (AID 488796;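 active means mean inhibition across replicates above the hit cutoff set by the earlier primary screen, cut at about 15% in these data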;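 further: inhibitors block active-site labeling by the probe so polarization falls; 0% = PAD4 with probe and DMSO and 100% = probe without PAD4 enzyme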); details: recombinant PAD4, RCA probe fluorescence polarization; at 6.36 µM; active compounds read high
Sequence of Protein-arginine deiminase type-4 (Homo sapiens) (Q9UM07 whole entry, looked up): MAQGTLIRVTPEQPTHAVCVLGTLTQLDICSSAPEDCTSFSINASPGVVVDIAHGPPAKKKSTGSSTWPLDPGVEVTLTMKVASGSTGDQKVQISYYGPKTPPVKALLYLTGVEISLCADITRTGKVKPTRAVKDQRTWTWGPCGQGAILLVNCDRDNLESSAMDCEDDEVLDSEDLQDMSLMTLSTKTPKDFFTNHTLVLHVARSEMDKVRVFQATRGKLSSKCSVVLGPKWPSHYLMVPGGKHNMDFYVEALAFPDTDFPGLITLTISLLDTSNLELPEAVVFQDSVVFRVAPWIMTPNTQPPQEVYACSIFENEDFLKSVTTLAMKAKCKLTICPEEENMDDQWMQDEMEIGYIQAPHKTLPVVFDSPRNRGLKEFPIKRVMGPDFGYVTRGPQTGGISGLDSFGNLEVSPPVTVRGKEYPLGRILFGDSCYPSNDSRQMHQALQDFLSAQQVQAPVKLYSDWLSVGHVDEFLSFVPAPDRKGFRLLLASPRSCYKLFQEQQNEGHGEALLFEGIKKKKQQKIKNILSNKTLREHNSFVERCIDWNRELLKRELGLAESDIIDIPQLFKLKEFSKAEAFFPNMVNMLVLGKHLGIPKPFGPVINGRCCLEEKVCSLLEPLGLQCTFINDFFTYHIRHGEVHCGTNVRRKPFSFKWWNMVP

[2] = target: Platelet-activating factor acetylhydrolase (Homo sapiens) (UniProt Q13093); test: inhibition of plasma PAF acetylhydrolase – biochemical, fluorescence polarization, human, confirmation (AID 463230;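 active means mean inhibition of the triplicate above the hit cutoff set for the earlier primary screen, cut at about 25% in these data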;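 further: 0% = enzyme with DMSO and 100% = wells lacking pPAFAH enzyme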); details: recombinant pPAFAH, FP-Rh probe fluorescence polarization; at 3.39 µM; active compounds read high
Sequence of Platelet-activating factor acetylhydrolase (Homo sapiens) (Q13093 whole entry, looked up): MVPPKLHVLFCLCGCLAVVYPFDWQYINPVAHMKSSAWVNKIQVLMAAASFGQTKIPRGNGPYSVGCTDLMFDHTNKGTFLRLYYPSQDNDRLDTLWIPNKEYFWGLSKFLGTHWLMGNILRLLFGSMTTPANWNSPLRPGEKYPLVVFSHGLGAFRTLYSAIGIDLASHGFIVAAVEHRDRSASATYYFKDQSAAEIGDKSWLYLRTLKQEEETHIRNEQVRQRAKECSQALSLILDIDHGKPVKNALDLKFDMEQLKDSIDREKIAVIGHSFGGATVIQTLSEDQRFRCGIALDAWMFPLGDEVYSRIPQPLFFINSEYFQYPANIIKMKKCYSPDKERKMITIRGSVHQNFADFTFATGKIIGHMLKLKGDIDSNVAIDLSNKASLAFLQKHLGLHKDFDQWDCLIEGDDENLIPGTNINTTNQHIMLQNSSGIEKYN

[3] = system: transactivating tegument protein VP16 (Human herpesvirus 1); test: compounds suppressing VP16-driven luciferase signal – cell-based, luminescence, single concentration, counter-screen for SRC2 inhibitor project (AID 652007; in the data active means inhibition above about 36%); details: cell-based VP16 transactivation luciferase reporter, at 8.9 µM, active compounds read high
[4] = target: Nuclear receptor coactivator 2 (Homo sapiens) (UniProt Q15596); test: inhibition of GAL4-SRC2 driven luciferase expression – cell-based, luminescence, HEK293, triplicate, confirmation (AID 652008;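 active means mean inhibition above 46.5%, the solvent-only control mean plus 3 SD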;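 further: 0% = DMSO-treated cells and 100% = Gossypol at 36 µM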); details: HEK293 GAL4-SRC2 luciferase reporter, at 8.9 µM, active compounds read high
Sequence of Nuclear receptor coactivator 2 (Homo sapiens) (Q15596 whole entry, looked up, the tested form may be a part): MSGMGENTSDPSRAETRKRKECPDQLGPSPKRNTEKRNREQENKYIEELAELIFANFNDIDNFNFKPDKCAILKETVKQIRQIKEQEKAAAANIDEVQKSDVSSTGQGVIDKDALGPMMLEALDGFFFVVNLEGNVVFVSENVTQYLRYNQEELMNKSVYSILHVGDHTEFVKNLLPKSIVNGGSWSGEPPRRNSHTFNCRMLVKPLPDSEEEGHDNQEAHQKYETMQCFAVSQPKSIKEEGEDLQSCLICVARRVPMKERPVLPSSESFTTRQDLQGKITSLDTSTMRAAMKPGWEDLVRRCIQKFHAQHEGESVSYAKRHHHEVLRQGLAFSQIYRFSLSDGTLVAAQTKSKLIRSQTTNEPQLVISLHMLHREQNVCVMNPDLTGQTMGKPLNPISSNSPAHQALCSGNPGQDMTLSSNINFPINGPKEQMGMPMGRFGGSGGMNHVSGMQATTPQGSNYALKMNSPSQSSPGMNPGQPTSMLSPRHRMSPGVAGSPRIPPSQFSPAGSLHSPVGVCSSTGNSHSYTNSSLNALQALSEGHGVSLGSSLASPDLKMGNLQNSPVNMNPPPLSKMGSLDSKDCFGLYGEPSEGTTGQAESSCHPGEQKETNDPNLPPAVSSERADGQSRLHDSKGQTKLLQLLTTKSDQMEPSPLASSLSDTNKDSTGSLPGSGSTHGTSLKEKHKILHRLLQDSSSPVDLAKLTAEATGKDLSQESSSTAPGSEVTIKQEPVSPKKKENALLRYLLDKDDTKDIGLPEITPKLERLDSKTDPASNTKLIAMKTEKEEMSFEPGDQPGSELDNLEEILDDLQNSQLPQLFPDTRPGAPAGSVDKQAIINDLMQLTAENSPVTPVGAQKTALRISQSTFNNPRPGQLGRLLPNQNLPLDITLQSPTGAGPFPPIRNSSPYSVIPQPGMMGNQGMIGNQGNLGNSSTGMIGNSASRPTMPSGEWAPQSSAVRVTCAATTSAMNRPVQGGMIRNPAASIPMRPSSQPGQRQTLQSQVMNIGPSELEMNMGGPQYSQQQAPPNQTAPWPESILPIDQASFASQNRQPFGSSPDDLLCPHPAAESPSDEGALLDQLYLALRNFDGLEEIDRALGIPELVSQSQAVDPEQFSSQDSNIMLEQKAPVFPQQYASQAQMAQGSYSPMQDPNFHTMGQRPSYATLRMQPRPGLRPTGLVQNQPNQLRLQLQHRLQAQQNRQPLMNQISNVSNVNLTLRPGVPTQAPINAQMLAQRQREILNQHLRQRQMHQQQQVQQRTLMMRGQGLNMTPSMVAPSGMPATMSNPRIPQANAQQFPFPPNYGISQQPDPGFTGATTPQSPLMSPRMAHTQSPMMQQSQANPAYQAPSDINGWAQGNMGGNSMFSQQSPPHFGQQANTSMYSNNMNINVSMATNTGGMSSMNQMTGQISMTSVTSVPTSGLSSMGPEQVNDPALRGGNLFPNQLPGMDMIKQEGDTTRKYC

[5] = target: Platelet-activating factor acetylhydrolase IB subunit alpha1 (Homo sapiens) (UniProt Q15102); test: inhibition of PAF acetylhydrolase 1B subunit 3 – biochemical, fluorescence polarization, human, confirmation (AID 493032;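 active means average inhibition over triplicate runs above the hit cutoff set in the earlier primary screen, cut at about 25% in these data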;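 further: 0% = enzyme with DMSO and 100% = wells lacking PAFAH1B3 protein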); details: recombinant PAFAH1B3, FP-Rh activity-based probe, at 3.39 µM, active compounds read high
Sequence of Platelet-activating factor acetylhydrolase IB subunit alpha1 (Homo sapiens) (Q15102 whole entry, looked up): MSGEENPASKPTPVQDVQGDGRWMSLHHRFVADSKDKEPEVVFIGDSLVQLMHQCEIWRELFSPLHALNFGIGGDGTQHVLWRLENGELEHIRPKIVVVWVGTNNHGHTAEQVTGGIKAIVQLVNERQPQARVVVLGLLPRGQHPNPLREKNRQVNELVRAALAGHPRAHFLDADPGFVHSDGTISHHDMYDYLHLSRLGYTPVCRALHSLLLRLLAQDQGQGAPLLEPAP

[6] = reduced OD of T4-infected AddAB+ E. coli – absorbance, E. coli V3065, T4 phage, triplicate, AddAB inhibitor project, confirmation (AID 488942;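 active means mean inhibition above a set limit taken from the earlier primary screen, cut at about 13% in these data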;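 further: higher means less bacterial growth since AddAB block lets phage replicate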); details: E. coli V3065 expressing H. pylori AddAB, at 11.9 µM, active compounds read high, T4 phage with gene 2 nonsense mutations
[7] = reduced OD of phage-infected RecBCD+ V66 E. coli – absorbance, mutant T4 phage, counter-screen for AddAB inhibitor project (AID 488955;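 active means mean inhibition above the mean of solvent-only control wells plus 3 SD, cut at about 4% in these data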;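 further: optical density read after an 18 h incubation at 37 °C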); details: OD growth, at 11.9 µM, active compounds read high
[8] = bacterial growth inhibitors – absorbance, counter-screen for AddAB inhibitor project, confirmation (AID 488956); details: bacterial viability, absorbance (AddAB counterscreen); at 11.9 µM; active compounds read high
[9] = target: Serine protease HTRA1 (Homo sapiens) (UniProt Q92743); test: confirming inhibition of human HTRA1 – biochemical, fluorescence polarization, confirmation (AID 540248;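 active means mean inhibition over three repeats above a set limit taken from the earlier primary screen, cut at about 37% in these data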;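 further: 0% = HTRA1 with DMSO and 100% = wells lacking HTRA1; inhibitors block probe binding so polarization drops and inhibition rises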); details: recombinant HTRA1, FP-rhodamine activity-based probe, at 5.96 µM, active compounds read high
[10] = reduced OD of V66 E. coli with T4 gene 2 phage – absorbance, RecBCD inhibitor project, confirmation (AID 651982;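 active means mean inhibition over triplicates exceeding the hit threshold derived in the original primary screen, cut at about 11% in these data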); details: E. coli V66 + T4 2- phage, growth OD; at 11.9 µM; active compounds read high
[11] = bacterial growth inhibition – absorbance, high throughput, counter-screen for RecBCD inhibitor project (AID 651983; in the data active means inhibition above about 20%;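 further: E. coli strain V66 grown with compound alone and no phage infection; 0% = bacteria with DMSO vehicle only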); details: E. coli viability, absorbance (OD) growth; at 11.9 µM; active compounds read high
[12] = reduced optical density, T4-challenged addAB+ bacteria – absorbance, E. coli V3065, T4 phage, counter-screen for RecBCD inhibitor project, confirmation (AID 651984;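 active means mean inhibition above the solvent-only control wells' mean plus 3 SD, cut at about 22% in these data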;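 further: higher means less bacterial growth from phage killing when AddAB is blocked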); details: E. coli expressing H. pylori AddAB + T4 phage, OD growth; at 11.9 µM; active compounds read high; gene 2 mutant T4, recBCD-deleted host
[13] = target: Nuclear receptor coactivator 3 (Homo sapiens) (UniProt Q9Y6Q9); test: NCOA3 GAL4-fusion reporter inhibition – cell-based, luminescence, quadruplicate, confirmation (AID 588792;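 active means mean inhibition over 43.08%, the solvent-only control mean plus 3 SD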;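 further: 0% = DMSO treated cells and 100% = gossypol at 36 µM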); details: HEK293 GAL4-SRC3 luciferase reporter, at 3.6 µM, active compounds read high
[14] = system: transactivating tegument protein VP16 (Human herpesvirus 1), Gal4-VP16 luciferase reporter; test: repression of VP16-driven luciferase reporter – cell-based, luminescence, high throughput, counter-screen for SRC3 inhibitor project (AID 588794; in the data active means inhibition above about 30%); details: mammalian cells, at 3.6 µM, active compounds read high
[15] = target: Nuclear receptor coactivator 1 (Homo sapiens) (UniProt Q15788); test: NCOA1 GAL4-fusion reporter inhibition – cell-based, luminescence, quadruplicate, confirmation (AID 588820;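 active means mean inhibition above 46.68%, the untreated control wells mean plus 3 SD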;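 further: 0% = DMSO wells and 100% = gossypol 36 µM treated wells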); details: HEK293 GAL4-SRC1 luciferase reporter, at 3.6 µM, active compounds read high
Sequence of Nuclear receptor coactivator 1 (Homo sapiens) (Q15788 whole entry, looked up, the tested form may be a part): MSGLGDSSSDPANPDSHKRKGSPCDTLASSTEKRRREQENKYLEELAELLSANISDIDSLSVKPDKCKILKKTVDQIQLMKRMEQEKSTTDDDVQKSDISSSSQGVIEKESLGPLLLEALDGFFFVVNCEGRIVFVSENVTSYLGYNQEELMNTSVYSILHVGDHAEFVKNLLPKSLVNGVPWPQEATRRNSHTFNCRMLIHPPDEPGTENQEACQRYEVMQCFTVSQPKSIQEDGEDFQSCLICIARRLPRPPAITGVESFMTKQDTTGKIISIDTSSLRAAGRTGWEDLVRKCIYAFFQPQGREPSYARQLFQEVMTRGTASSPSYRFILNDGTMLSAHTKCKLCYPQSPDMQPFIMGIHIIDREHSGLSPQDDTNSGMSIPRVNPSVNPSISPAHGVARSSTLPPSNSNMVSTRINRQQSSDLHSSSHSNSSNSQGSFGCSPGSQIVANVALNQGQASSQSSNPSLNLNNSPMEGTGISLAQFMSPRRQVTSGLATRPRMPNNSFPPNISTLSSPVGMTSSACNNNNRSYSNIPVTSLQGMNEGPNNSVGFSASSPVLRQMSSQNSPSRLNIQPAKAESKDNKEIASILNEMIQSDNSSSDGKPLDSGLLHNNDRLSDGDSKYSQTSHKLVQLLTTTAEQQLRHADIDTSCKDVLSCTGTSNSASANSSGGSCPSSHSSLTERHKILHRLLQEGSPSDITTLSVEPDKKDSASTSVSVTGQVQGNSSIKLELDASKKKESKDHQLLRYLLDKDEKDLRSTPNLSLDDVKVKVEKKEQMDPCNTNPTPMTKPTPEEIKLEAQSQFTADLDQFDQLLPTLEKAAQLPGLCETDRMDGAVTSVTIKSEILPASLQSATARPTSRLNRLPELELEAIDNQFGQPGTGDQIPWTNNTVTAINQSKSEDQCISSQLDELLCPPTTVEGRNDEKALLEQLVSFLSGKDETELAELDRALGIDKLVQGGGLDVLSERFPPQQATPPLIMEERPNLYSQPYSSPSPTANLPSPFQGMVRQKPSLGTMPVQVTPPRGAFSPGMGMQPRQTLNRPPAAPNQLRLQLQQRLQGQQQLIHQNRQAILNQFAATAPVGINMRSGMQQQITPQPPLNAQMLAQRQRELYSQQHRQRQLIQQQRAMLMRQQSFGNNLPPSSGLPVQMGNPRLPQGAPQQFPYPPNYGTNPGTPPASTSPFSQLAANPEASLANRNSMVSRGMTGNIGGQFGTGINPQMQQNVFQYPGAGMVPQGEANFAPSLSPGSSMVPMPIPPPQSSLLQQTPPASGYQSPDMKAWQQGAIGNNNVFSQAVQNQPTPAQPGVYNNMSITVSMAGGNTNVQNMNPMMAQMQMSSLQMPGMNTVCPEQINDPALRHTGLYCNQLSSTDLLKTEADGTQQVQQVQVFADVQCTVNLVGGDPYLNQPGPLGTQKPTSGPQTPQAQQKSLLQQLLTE

[16] = repression of VP16-driven luciferase reporter – cell-based, luminescence, high throughput, counter-screen for SRC1 inhibitor project (AID 588824); details: cell-based VP16 transactivation luciferase luminescence; at 3.6 µM; active compounds read high
[17] = StAR promoter reporter inhibitors, counter-screen for LRH-1 inverse agonist project, cell-based, luminescence, high throughput (AID 651611; in the data active means inhibition above about 28%); details: StAR promoter luciferase reporter counterscreen, at 3.6 µM, active compounds read high
[18] = target: Nuclear receptor subfamily 5 group A member 2 (Homo sapiens) (UniProt O00482); test: NR5A2 activity suppression in reporter cells – cell-based, luminescence, confirmation (AID 651613; in the data active means inhibition above about 42%;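 further: HEK293T cells co-transfected with LRH-1 and StAR promoter luciferase reporter; 0% = vehicle wells and 100% = parental cells lacking receptor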); details: cell-based LRH-1 luciferase reporter, inverse agonism; at 3.6 µM; active compounds read high
[19] = target: Steroidogenic factor 1 (Homo sapiens) (UniProt Q13285); test: inverse agonism at SF1 nuclear receptor – cell-based, luminescence, high throughput, counter-screen for LRH-1 inverse agonist project (AID 651614; in the data active means inhibition above about 44%;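 further: cells cotransfected with StAR promoter reporter and SF1 expression vector; 0% = vehicle on cells with receptor and 100% = vehicle on cells lacking receptor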); details: cell-based SF1 luciferase reporter, at 3.6 µM, active compounds read high
Sequence of Steroidogenic factor 1 (Homo sapiens) (Q13285 whole entry, looked up, the tested form may be a part): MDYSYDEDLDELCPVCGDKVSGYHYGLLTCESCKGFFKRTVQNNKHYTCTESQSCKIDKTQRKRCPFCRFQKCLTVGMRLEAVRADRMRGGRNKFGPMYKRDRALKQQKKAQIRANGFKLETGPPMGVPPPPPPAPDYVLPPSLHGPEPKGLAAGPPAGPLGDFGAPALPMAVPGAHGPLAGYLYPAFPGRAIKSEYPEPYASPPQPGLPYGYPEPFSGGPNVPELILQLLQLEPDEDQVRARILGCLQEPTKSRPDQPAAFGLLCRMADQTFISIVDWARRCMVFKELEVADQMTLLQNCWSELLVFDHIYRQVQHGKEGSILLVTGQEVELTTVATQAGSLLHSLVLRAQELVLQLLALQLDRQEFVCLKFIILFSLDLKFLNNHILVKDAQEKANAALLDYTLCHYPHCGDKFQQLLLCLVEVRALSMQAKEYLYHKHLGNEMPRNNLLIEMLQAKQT

[20] = compounds suppressing VP16-driven luciferase signal – cell-based, luminescence, high throughput, counter-screen for LRH-1 inverse agonist project (AID 651615; in the data active means inhibition above about 33%); details: Gal4-VP16 luciferase reporter cells, at 3.6 µM, active compounds read high

Cc1cc(O)ccc1-c1cnc2ccccc2n1
inhibition [1]: 29.1% (active)

CC(=O)Oc1cccc(N2C(=O)CC(Nc3ccc(N4CCOCC4)cc3)C2=O)c1 (centres undefined)
inhibition [1]: -1.36% (inactive)

O=C(/C=C/c1cccs1)c1cc(Cl)ccc1OC(=O)N1CCOCC1
inhibition [2]: 47.8% (active) | inhibition [3]: 20.3% (inactive) | inhibition [4]: -4.35% (inactive)

Cc1ccc(C(=O)CSc2nc3ccccc3c(=O)n2N)o1
inhibition [1]: 1.81% (inactive)

COc1cccc(NC(=O)C2c3cc(OC)c(OC)cc3C(=O)N(C)C2c2cccnc2)c1 (centres undefined)
inhibition [1]: 8.92% (inactive)

CCOC(=O)N1CCC(c2cc(=O)n(-c3ccccc3)[nH]2)CC1
inhibition [1]: -0.34% (inactive)

CN1C(c2ccc(F)cc2)=CS/C1=C(/C#N)c1nnc2n1-c1ccccc1SC2
inhibition [5]: 20.9% (inactive)

CSC(=S)N/N=C/c1c[nH]c2ccccc12
inhibition [6]: 24.2% (active) | inhibition [7]: 11.8% (active) | inhibition [8]: 29.5% (active) | inhibition [9]: 33.3% (inactive)

Cc1cc(-c2csc(N)n2)c(C)n1-c1ccccc1
inhibition [9]: 28.5% (inactive)

O=C1c2ccccc2C(=O)c2c1cccc2N1CCN(Cc2ccccc2)CC1
inhibition [9]: 60.1% (active)

C=CCNC(=O)c1cc(-c2ccccc2O)on1
inhibition [6]: -1.87% (inactive) | inhibition [7]: 1.86% (inactive) | inhibition [8]: 0.32% (inactive)

CC[C@H]1OC(=O)[C@H](C)[C@@H](O[C@H]2C[C@@](C)(OC)[C@@H](O)[C@H](C)O2)[C@H](C)[C@@H](O[C@@H]2O[C@H](C)C[C@H](N(C)C)[C@H]2O)[C@](C)(O)C[C@@H](C)[C@@H]2N[C@@H](COCCOC)O[C@H]([C@H]2C)[C@]1(C)O
inhibition [6]: 62.5% (active) | inhibition [7]: 41% (active) | inhibition [8]: 37.2% (active) | inhibition [10]: 33.9% (active) | inhibition [11]: 34.4% (active) | inhibition [12]: 42.6% (active)

Nc1nonc1-n1nnc(C(=O)N/N=C/c2cc(Br)ccc2O)c1CSC1=NCCS1
inhibition [6]: 14.2% (active) | inhibition [7]: 16% (active) | inhibition [8]: 9.73% (inactive) | inhibition [13]: 42.7% (inactive) | inhibition [14]: 34.5% (active) | inhibition [15]: 41% (inactive) | inhibition [16]: 33.4% (active) | inhibition [10]: 6.91% (inactive) | inhibition [11]: 9.92% (inactive) | inhibition [12]: 10.8% (inactive)

Cc1ccc(C)c(NC(=O)NNC(=O)c2ccc3ccccc3c2O)c1
inhibition [5]: 40.5% (active)

Cc1ccc(C(=O)/C=C/Nc2ccc(S(=O)(=O)Nc3onc(C)c3C)cc2)cc1
inhibition [6]: 2.14% (inactive) | inhibition [7]: 3.94% (inactive) | inhibition [8]: 2.93% (inactive)

COc1cccc(Cn2cc(/C=N/NC(=O)c3cc(O)cc(O)c3)c3ccccc32)c1
inhibition [5]: 17.6% (inactive)

CC(C)(C)NC(=O)COC(=O)c1cc(Cl)ccc1[N+](=O)[O-]
inhibition [6]: -4.38% (inactive) | inhibition [7]: 0.98% (inactive) | inhibition [8]: -3.45% (inactive)

COc1ccc(C(=O)c2oc3ccc(Br)cc3c2NC(C)=O)cc1
inhibition [6]: -2.85% (inactive) | inhibition [7]: -1.5% (inactive) | inhibition [8]: -3.05% (inactive)

COc1ccc(C(=O)COC(=O)c2ccc([N+](=O)[O-])s2)cc1OC
inhibition [5]: 13.3% (inactive)

O=C(N/N=C/c1ccc(O)c(O)c1)C1c2ccccc2Oc2ccccc21
inhibition [9]: 76.6% (active)

COc1ccc(NC(=O)ON=C2c3ccccc3-c3ccccc32)cc1
inhibition [5]: 29% (active)

CC(=O)N(O)CCCCCNC(=O)CCC(=O)N(O)CCCCCNC(=O)CCC(=O)N(O)CCCCCNC(=O)CCC(=O)O
inhibition [6]: 13.8% (active) | inhibition [7]: 14.4% (active) | inhibition [8]: 2.8% (inactive) | inhibition [10]: 7.53% (inactive) | inhibition [11]: 11.4% (inactive) | inhibition [12]: 12.5% (inactive)

O=C(CSc1ccc(-c2ccccn2)nn1)Nc1ccccc1
inhibition [6]: 5.71% (inactive) | inhibition [7]: 6.8% (active) | inhibition [8]: 5% (inactive) | inhibition [10]: 2.01% (inactive) | inhibition [11]: 1.79% (inactive) | inhibition [12]: 11.1% (inactive)

ON=C1/C(=N\O)CC2(C/C1=N/O)OCCO2
inhibition [5]: 27.1% (active) | inhibition [10]: 1.75% (inactive) | inhibition [11]: 4.59% (inactive) | inhibition [12]: -10.8% (inactive)

CCN(CC)c1ccc(/C=N/Nc2nc(C)cc(C)n2)c(O)c1
inhibition [9]: 61.8% (active)

Cc1cn(C2C=CC(CO)O2)c(=O)[nH]c1=O (centres undefined)
inhibition [6]: 83.8% (active) | inhibition [7]: 6.53% (active) | inhibition [8]: 42.2% (active) | inhibition [10]: 14.1% (active) | inhibition [11]: 8.16% (inactive) | inhibition [12]: 54.6% (active)

O=C(OCC(=O)c1cccs1)c1ccc([N+](=O)[O-])o1
inhibition [6]: 73.1% (active) | inhibition [7]: 1.72% (inactive) | inhibition [8]: 6.32% (inactive)

O=C(Nc1ccc(Br)cn1)c1ccc([N+](=O)[O-])o1
inhibition [6]: 99.3% (active) | inhibition [7]: 11.8% (active) | inhibition [8]: 30.2% (active) | inhibition [17]: 11% (inactive) | inhibition [18]: 54.7% (active) | inhibition [19]: 55.6% (active) | inhibition [20]: -5.48% (inactive) | inhibition [10]: 7.78% (inactive) | inhibition [11]: 9.86% (inactive) | inhibition [12]: 81.2% (active)
